The test system of assay [1] is PRMT1 (protein arginine N-methyltransferase 1). Kind of assay: small molecules binding arginine methyltransferase PRMT1 – biochemical, small-molecule microarray, 635 nm fluorescence, primary screen (AID 1088).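 Further: binding of Prmt1 protein to compounds spotted on small-molecule microarray slides.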 The note with it: higher = more signal.
A short description of assay [2]: growth effects on S. cerevisiae YJM789 – YJM789 clinical isolate, OD600, 24 h, basal, primary screen (AID 1089).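 Further: growth of clinical yeast isolate S. cerevisiae YJM 789 seeded 1000 cells per well; test concentration not given here.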 The note with it: higher = more signal, called active from +8 up or from −8 down.
The nature of assay [3]: S. pombe growth modifiers, basal conditions – strain 972, OD600, 24 h, no modulator, primary screen (AID 1090).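 Further: basal condition with compound alone and no growth modifier present; test concentration not given here.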 Conditions: S. pombe 972 growth, higher = more signal, called active from +8 up or from −8 down.
Assay [4] is described as follows: budding yeast growth modifiers under rapamycin – strain BY4716, OD600, 96 h, primary screen (AID 1091). Further: test concentration not given here. The note with it: S. cerevisiae BY4716 + rapamycin, higher = more signal, called active from +8 up or from −8 down.
Assay [5] addresses Torsin-1A-interacting protein 2 (Homo sapiens) (UniProt Q8NFQ8). Kind of assay: small molecules binding lysate-expressed LULL1 – cell lysate, human LULL1 lysate, 635/667 nm fluorescence, primary screen (AID 1092).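 Further: probe is lysate of COS7 cells overexpressing human LULL1; score merges per-feature 667 nm fluorescence with signal-to-noise.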 Conditions: small-molecule microarray, hLULL1 lysate binding, 635 nm fluorescence; higher = more signal.
Assay [6] in a line: optical density change of DRC41 E. coli – strain DRC41, OD650, 24 h, E. coli filamentation project, primary screen (AID 1093).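 Further: MC1000 strain lacking acrAB efflux and sulA so SOS filamentation is blocked; test concentration not given here.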 Conditions: E. coli DRC41 growth, higher = more signal, called active from +8 up or from −8 down.
Assay [7] in a line: probe aLefty2 binding to arrayed compounds – biochemical, biotinylated probe, 635/667 nm fluorescence, primary screen (AID 1094).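 Further: score merges spot fluorescence near 667 nm with spot signal-to-noise ratio.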 Conditions: small-molecule microarray, higher = more signal.
The subject of assay [8] is Noggin (protein binding on small-molecule microarray). Kind of assay: small molecules binding Noggin protein – biochemical, 635/667 nm fluorescence, primary screen (AID 1095).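 Further: score merges 667 nm feature fluorescence with signal to noise over triplicate slides.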 Conditions: 635 nm fluorescence, higher = more signal.
Assay [9] concerns the target Neurogenic locus notch homolog protein 3 (Homo sapiens) (UniProt Q9UM47). Kind of assay: small molecules binding NOTCH3 protein – biochemical, 635/667 nm fluorescence, primary screen (AID 1096). Conditions: small-molecule microarray, 635 nm fluorescence, higher = more signal.
A short description of assay [10]: probe aEGFR binding to arrayed compounds – biochemical, biotinylated probe, 635/667 nm fluorescence, primary screen (AID 1097).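 Further: probe is a biotinylated anti-EGFR antibody binding compounds printed on slides; score combines fluorescence near 667 nm and signal to noise of each spot.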 Conditions: small-molecule microarray, higher = more signal.

Calls of active or inactive are those of the source.

Torsin-1A-interacting protein 2 (Homo sapiens), sequence (Q8NFQ8 whole entry, looked up): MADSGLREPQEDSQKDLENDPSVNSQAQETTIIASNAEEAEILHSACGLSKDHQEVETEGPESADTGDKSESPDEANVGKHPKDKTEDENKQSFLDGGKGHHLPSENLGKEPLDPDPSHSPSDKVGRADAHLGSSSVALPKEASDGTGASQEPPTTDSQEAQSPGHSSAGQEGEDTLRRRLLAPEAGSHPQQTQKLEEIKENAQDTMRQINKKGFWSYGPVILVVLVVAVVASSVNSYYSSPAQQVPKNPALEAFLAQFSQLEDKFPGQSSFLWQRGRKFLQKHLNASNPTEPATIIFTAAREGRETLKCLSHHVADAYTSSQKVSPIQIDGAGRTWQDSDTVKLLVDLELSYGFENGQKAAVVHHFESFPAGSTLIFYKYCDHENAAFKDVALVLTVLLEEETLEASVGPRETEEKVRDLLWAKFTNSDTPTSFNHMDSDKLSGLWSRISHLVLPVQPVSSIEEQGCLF
Neurogenic locus notch homolog protein 3 (Homo sapiens), sequence (Q9UM47 whole entry, looked up): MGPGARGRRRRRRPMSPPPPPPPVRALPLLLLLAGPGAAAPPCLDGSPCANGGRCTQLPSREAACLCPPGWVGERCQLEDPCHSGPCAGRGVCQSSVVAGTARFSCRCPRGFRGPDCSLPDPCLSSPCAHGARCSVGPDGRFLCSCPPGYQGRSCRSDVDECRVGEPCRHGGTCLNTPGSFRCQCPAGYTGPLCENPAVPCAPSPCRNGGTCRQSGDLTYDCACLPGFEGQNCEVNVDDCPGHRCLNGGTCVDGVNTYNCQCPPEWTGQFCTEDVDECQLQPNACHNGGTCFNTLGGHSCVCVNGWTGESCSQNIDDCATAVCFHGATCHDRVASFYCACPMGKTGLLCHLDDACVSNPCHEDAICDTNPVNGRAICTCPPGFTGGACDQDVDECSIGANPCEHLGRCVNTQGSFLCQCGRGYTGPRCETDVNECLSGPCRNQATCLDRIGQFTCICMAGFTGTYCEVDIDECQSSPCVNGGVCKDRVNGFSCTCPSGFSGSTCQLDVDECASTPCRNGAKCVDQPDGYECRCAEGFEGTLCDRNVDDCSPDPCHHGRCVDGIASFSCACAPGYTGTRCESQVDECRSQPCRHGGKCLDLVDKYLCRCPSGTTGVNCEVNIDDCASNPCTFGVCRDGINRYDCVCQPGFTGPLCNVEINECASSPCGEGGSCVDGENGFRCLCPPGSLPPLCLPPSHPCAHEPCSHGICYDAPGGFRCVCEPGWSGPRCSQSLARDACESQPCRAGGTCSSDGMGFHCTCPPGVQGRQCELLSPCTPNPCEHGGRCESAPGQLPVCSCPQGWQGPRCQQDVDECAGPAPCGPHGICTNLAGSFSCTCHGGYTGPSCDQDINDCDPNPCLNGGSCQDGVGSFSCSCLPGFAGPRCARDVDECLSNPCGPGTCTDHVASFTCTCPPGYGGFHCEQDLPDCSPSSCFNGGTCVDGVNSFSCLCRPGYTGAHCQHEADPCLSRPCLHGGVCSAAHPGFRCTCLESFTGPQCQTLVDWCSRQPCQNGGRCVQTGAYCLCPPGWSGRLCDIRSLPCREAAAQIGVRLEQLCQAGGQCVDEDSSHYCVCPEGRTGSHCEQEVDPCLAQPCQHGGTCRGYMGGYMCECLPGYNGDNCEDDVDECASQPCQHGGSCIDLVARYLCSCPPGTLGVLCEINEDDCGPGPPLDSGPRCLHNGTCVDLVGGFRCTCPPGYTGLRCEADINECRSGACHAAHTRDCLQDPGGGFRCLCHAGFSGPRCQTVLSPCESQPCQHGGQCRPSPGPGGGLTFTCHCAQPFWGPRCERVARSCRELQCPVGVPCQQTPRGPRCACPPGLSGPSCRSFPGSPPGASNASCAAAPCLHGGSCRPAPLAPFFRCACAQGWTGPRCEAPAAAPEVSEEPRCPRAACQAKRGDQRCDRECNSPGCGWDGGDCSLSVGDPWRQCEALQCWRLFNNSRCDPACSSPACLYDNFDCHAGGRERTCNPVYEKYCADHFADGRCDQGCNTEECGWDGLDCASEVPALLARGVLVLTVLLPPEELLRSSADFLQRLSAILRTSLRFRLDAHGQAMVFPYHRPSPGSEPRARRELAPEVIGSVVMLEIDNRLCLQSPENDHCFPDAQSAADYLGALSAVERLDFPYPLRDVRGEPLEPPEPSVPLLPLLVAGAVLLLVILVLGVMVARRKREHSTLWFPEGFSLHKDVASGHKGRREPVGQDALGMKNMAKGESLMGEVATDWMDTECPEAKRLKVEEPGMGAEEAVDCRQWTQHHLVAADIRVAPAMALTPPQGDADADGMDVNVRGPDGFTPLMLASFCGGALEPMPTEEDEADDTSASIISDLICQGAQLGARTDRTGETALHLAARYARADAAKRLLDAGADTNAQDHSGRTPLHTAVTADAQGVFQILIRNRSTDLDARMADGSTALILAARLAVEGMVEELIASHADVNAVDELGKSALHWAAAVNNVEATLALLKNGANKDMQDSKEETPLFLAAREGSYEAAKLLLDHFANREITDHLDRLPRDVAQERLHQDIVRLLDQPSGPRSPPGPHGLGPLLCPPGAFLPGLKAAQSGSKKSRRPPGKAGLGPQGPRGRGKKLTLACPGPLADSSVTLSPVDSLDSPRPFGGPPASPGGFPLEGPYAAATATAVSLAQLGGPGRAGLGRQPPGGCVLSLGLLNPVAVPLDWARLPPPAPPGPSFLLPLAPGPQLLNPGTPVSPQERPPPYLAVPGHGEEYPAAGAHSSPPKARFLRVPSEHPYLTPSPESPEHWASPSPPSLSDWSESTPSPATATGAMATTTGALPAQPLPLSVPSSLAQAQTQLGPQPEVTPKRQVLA

For the compound `O=C1O[C@H](c2ccccc2)[C@H](c2ccccc2)N2[C@H]1[C@@H](C(=O)NC[C@H](O)c1ccccc1)[C@]1(C(=O)Nc3ccccc31)[C@H]2c1ccccc1OCCO`, the composite z-score is 1.55 in [1]; 2.92 in assay [5]; -0.181 in assay [7]; 1.71 in [8]; 0.723 in assay [9]; -0.109 in assay [10]. For the same compound, the z-score was 0.837 (inactive) in assay [2], 0.468 (inactive) in assay [3], 4.03 (inactive) in assay [4] and 2.05 (inactive) in [6].
For the compound `C[C@]12C(=O)N(CCCCCO)[C@@H]3C(=O)N(c4ccc(Cl)cc4)CC=CC31O[C@@H]1/C=C\CCCOC(=O)C12` (stereo not given in full), the composite z-score was -1.37 in assay [1]; -1.43 in assay [5]; -0.0986 in [7]; -0.757 in assay [8]; -0.0346 in assay [9]; -0.172 in [10]. For the same compound, the z-score in assay [2] was -0.299 (inactive); in [3] it was -1.14 (inactive); in assay [4] it was -0.637 (inactive); in assay [6] it was -1.25 (inactive).
Regarding `COCCCNC(=O)[C@@]1(Cc2ccccc2CN=[N+]=[N-])N=C(c2ccc(OCCCO)cc2)O[C@H]1c1ccccc1N=[N+]=[N-]`, the composite z-score in [1] came out at 1.31; in assay [5] it was 2.67; in assay [7], 0.214; in assay [8] it was 0.399; in assay [9] it was 0.671; in assay [10], 0.525. Moreover, the z-score in [2] is -0.299 (inactive); in assay [3], -0.954 (inactive); in [4] it was 2.08 (inactive); in assay [6] it was 2.53 (inactive).
As to `COCCCNC(=O)[C@@]1(Cc2ccccc2N=[N+]=[N-])N=C(c2ccc(OCCCO)cc2)O[C@H]1c1ccccc1CN=[N+]=[N-]`, the composite z-score is 1.56 in assay [1]; 3.49 in assay [5]; 0.235 in assay [7]; -0.0194 in [8]; 1.07 in [9]; 0.43 in assay [10]. In addition, the z-score in assay [2] was -0.873 (inactive); in [3], 0.553 (inactive); in assay [4], 6.93 (inactive); in assay [6] it was 1.04 (inactive).
As for `Cc1ccc(S[C@]2(C(=O)NCc3ccccc3)CC(=O)N(C3Cc4ccccc4C3)[C@@H]2c2ccc(CO)cc2I)cc1`, the composite z-score is 1.19 in assay [1]; 2.11 in [5]; -0.165 in assay [7]; -0.508 in assay [8]; -0.288 in assay [9]; -0.135 in assay [10]. Further, the z-score in assay [2] was -2.5 (inactive); in assay [3] it was -1.73 (inactive); in [4], 0.199 (inactive); in assay [6], 3.17 (inactive).
Consider `CC(C)(C)OC(=O)CC[C@]1(C(=O)N2CCCCC2)N=C(c2ccc(OCCCO)cc2)O[C@H]1c1ccccc1CN=[N+]=[N-]`, for which the composite z-score amounted to 1.54 in [1]; 3.67 in [5]; 0.694 in assay [7]; 0.743 in [8]; 1.05 in assay [9]; 0.314 in assay [10]. The z-score is -4.42 (inactive) in [2], -0.736 (inactive) in assay [3], -0.279 (inactive) in [4] and 2.1 (inactive) in assay [6].
On to `CC(C)c1ccc(NN2C(C(O)c3ccccn3)C=CC3C(=O)N(c4ccccc4)C(=O)C32)cc1` (stereo not given), for which the composite z-score amounted to 1.5 in [1]; 3.7 in [5]; 0.0038 in assay [7]; 1.7 in assay [8]; 1.05 in [9]; 0.154 in assay [10]. Further, the z-score was 0.485 (inactive) in assay [2], -0.951 (inactive) in assay [3], -0.252 (inactive) in [4] and -0.405 (inactive) in [6].
Regarding `CCCNC(=O)[C@@]1(Sc2ccc(C)cc2)CC(=O)N(Cc2ccccc2)[C@@H]1c1ccc(CO)cc1I`, the composite z-score in assay [1] was 0.933; in [5], 0.869; in assay [7], -0.0866; in assay [8] it was 0.54; in [9], 0.282; in assay [10], -0.11. In addition, the z-score is -1.09 (inactive) in assay [2], -1.46 (inactive) in assay [3], 0.605 (inactive) in assay [4] and 0.605 (inactive) in assay [6].
For `COc1ccccc1CN1C(=O)c2ccccc2[C@@H](C(=O)NCC(C)C)[C@@H]1c1ccc(CO)cc1`, the composite z-score in assay [1] was -0.106; in assay [5] it was 2.18; in assay [7] it was -0.0042; in assay [8], -0.081; in assay [9] it was -0.222; in [10], -0.0398. The z-score in assay [2] was 0.444 (inactive); in assay [3] it was -0.288 (inactive); in assay [4], 0.125 (inactive); in assay [6], 0.0616 (inactive).
`CC(C)C(CO)N1C(=O)[C@@H]2[C@H]3C(=O)OCC=C[C@H]3OC23C=CCN(CCN2CCOCC2)C(=O)[C@@H]13` (stereo not given in full): the composite z-score was 0.598 in assay [1]; 1.13 in assay [5]; -0.25 in assay [7]; 0.521 in [8]; 0.583 in assay [9]; -0.244 in assay [10]. Besides, the z-score in [2] was 1.21 (inactive); in assay [3], 0.0729 (inactive); in assay [4] it was 0.759 (inactive); in assay [6], -0.455 (inactive).
Regarding `COCCCNC(=O)[C@@]1(C)c2ccccc2C(=O)N(c2ccc(C)cn2)[C@H]1c1ccc(CO)cc1`, the composite z-score in assay [1] is 0.194; in assay [5], 3.55; in assay [7] it was -0.428; in assay [8] it was -0.978; in [9], -0.99; in [10], -0.427. The z-score was -0.435 (inactive) in assay [2], -0.473 (inactive) in [3], -1.67 (inactive) in assay [4] and 0.288 (inactive) in assay [6].
On to `COCCCNC(=O)[C@@]1(Cc2ccccc2)COC(c2ccc(OCCCO)cc2)=N1`, for which the composite z-score is 1.49 in [1]; 3.55 in assay [5]; 0.0634 in assay [7]; -0.233 in [8]; 0.117 in assay [9]; -0.0828 in [10]. Further, the z-score in [2] was -1.29 (inactive); in [3], -1.98 (inactive); in [4], -1.27 (inactive); in assay [6] it was 1.47 (inactive).
As to `CC(C)C[C@@H]1NC(=O)[C@@]23C(=O)N[C@@H](Cc4ccccc4)C2[C@H](C)[C@@]2(C)O[C@H]2C3/C=C/C/C=C\CNC(=O)[C@@H]2CCCN2C1=O` (stereo not given in full), the composite z-score is -0.653 in [1]; 0.0315 in [5]; -0.223 in assay [7]; 0.326 in assay [8]; -0.46 in assay [9]; -0.121 in assay [10]. Moreover, the z-score in [2] was 0.0289 (inactive); in assay [3], -0.151 (inactive); in assay [4], -0.453 (inactive); in assay [6] it was -0.762 (inactive).
As to `O=C1N(CCS(=O)(=O)c2ccccc2)Cc2ccccc2C[C@@]12COC(c1ccc(OCCCO)cc1)=N2`, the composite z-score in assay [1] worked out at 1.54; in assay [5] it was 3.04; in [7], 0.686; in [8], 0.982; in assay [9] it was 1.04; in assay [10], 0.285. The z-score was 0.978 (inactive) in assay [2], 0.381 (inactive) in assay [3], 3.45 (inactive) in assay [4] and 0.937 (inactive) in [6].

For the origin of these results see PubChem BioAssay.
